Bioassay records: PubChem, National Center for Advancing Translational Sciences (NCATS)
Only some compounds are listed: those with a hit (about 7.9% of all), similar ones and a draw of the others.
HT1080-NT tox = qHTS for induction of synthetic lethality in tumor cells producing 2HG: qHTS for the HT-1080-NT fibrosarcoma cell line | HT-1080-NT fibrosarcoma viability, CellTiter-Glo ATP luminescence, 48 h | 1.6% of 360,000 active | AID 686970, 2013 | Potency, µM (highest dose often 46.1 µM), inactives show at the highest dose activity, negative = less viability, most hits filed as cytotoxic;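 further: NT is the 2HG producing partner of a matched IDH1 knockdown line; 0% = DMSO-treated cells and -100% = media-only wells without cells; nearly all actives have a fitted effect of over 55% in size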
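Viability by CellTiter-Glo luminescence after 48 h compound exposure at 37C of HT-1080-NT cells (750/well, RPMI, 5% FBS). % activity scaled between DMSO wells and medium-only wells, then curve-fitted and categorized by curve class.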
KB-V1 cytotox = qHTS assay for MDR1-selective chemotherapeutics: Primary screen using the drug-selected MDR subline cells KB-V1. 3.4% of 400,000 active. Potency, µM (top dose mostly 46.1 µM), usual class: cytotoxic. KB-V1 MDR cells viability, CellTiter-Glo, 72 h; further: on the % scale 0 is the no-effect control and ±100 the full control effect; nearly all actives have a fitted effect of over 60% in size
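In this primary screen, KB-V1 cells overexpressing P-gp are incubated with library compounds (lowest to highest concentration) for 72 h at 37 degrees C before a luminescent ATP viability read.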
SW480 rereplic = A quantitative high throughput screen for small molecules that induce DNA re-replication in SW480 colon adenocarcinoma cells; 1.8% of 340,000 active; Potency, µM (doses to about 46.1 µM), without a hit: at the top dose re-replication activation, most hits filed as activators; SW480 DNA re-replication, Hoechst DNA content imaging, 48 h; AID 624297, 2012; further: % of control where 0% means no effect; nearly all actives have a fitted effect of over 55% in size
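First, 250 cells per well were seeded. Next, compound or vehicle (23 nL) was pinned in, plates sat 48 hr at 37 C. Finally Hoechst was added for 40 min before fluorescence scanning.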
MCF10A rereplic = A quantitative high throughput screen for small molecules that induce DNA re-replication in MCF 10a normal breast cells. MCF 10A DNA re-replication, Hoechst nuclear intensity, 48 h. Potency, µM (highest dose often 46.1 µM), for the others: at the highest dose activity, positive = re-replication, usual class: activators. 2.9% of 350,000 active; further: % of control where 0% means no effect; nearly all actives have a fitted effect of over 50% in size
KB-3-1 cytotox = qHTS assay for MDR1-selective chemotherapeutics: Primary screen using the parental adenocarcinoma cell KB-3-1; KB-3-1 viability, CellTiter-Glo ATP luminescence, 72 h; 1.4% of 400,000 active; Potency, µM (series often up to 46.1 µM), hits mostly cytotoxic; further: on the % scale 0 is the no-effect control and ±100 the full control effect; nearly all actives have a fitted effect of over 60% in size
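Using CellTiter-Glo luminescence, growth of non-resistant KB-3-1 adenocarcinoma cells is assessed 72 h after pin-tool compound addition at 37 °C. Normalized responses across the concentration series yield fitted curves.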
HT1080 IDH1KD tx = qHTS for induction of synthetic lethality in tumor cells producing 2HG: qHTS for the HT-1080-IDH1KD cell line | HT-1080 IDH1 knockdown viability, ATP luminescence, 48 h | Potency, µM (titrated, usually from 46.1 µM), inactives show at the highest dose activity, negative = toxicity, hits mostly cytotoxic | 2% of 360,000 active | AID 686971, 2013;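 further: 0% = DMSO wells and -100% = cell-free medium wells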
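Assay cells: HT-1080 with IDH1 knockdown, 750 per well, RPMI/5% FBS. Exposure: 48 h at 37 °C following 2 h pre-incubation. Read: CellTiter-Glo luminescence; fitted concentration-response, curve class assigned.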
Starred values were filed as active, the others as inactive; i = inactive; ? = inconclusive; nt = no result shown. The call rests on the fitted dose curve; in most records, active means well fitted curve in the direction sought with a large enough effect; inconclusive means small, poorly fitted or top-dose-only effect, or another doubt; inactive means no such curve, though single readings can be large; an effect the other way counts as inactive or inconclusive. Potency means the concentration at half of the fitted maximal effect.

SMILES	HT1080-NT tox	KB-V1 cytotox	SW480 rereplic	MCF10A rereplic	KB-3-1 cytotox	HT1080 IDH1KD tx
Cc1c(C(=O)NCCc2ccccc2)cccc1-n1cnc2cccnc21	nt	i	nt	nt	i	nt
Cc1nnc(Sc2nc3ccccc3o2)c2ccccc12	?	i	?	13µM*	?	21µM*
Cc1ccn2c(NC3CCCC3)c(-c3ccncc3)nc2c1	9%	i	-26%	3%	i	6%
CSc1ccccc1OCc1cc(C(=O)NCCn2nc(C)cc2C)no1	1%	i	3%	4%	i	-3%
Cc1cccc(-c2nc(Cn3c(SCc4cc(C)ccc4C)nc4ccncc43)c(C)o2)c1	nt	i	nt	nt	i	nt
Cc1ccc(Cl)cc1N1CCN(C2CCCCC2NS(=O)(=O)c2ccccc2)CC1 (stereo not given)	-7%	i	-17%	7%	i	3%
CCOC(=O)/C=c1\s/c(=C\c2ccc3cc(OC)ccc3c2)c(=O)n1CC(=O)NCc1ccc2c(c1)OCO2	12%	?	5%	18%	18µM*	9%
CC(Oc1ccc(Br)cc1)C(=O)Nc1ccncc1 (stereo not given)	?	i	0%	3%	i	-15%
CC(C)(C)c1ccc(N/N=C(\C#N)S(=O)(=O)C(C)(C)C)cc1	23µM*	?	7%	6%	?	?
COC(=O)c1c(-c2ccccc2)csc1NC(=O)CSc1ncnc2sc(C)c(C)c12	1%	12µM*	3%	-6%	i	3%
CN1C(=O)/C(=C/c2cccc([N+](=O)[O-])c2)C(=O)N1c1ccccc1	1%	i	?	?	?	-8%
C[C@@H]1CN([C@@H](C)CO)S(=O)(=O)c2ccc(/C=C/c3ccccc3)cc2O[C@@H]1CN(C)Cc1ccc(C(=O)O)cc1	-4%	i	nt	nt	i	-14%
CCC(C)NC(=O)c1ccccc1NC(=O)c1ccc(CSc2ccccc2)cc1 (stereo not given)	4%	12µM*	4%	?	i	1%
CC(=O)Nc1ccc(C(=O)OCC(=O)NCc2ccccc2)cc1	?	i	?	?	?	26µM*
CCn1cc2nc(SCC(=O)Nc3ccccc3F)n(Cc3ccc(C)cc3)c(=O)c2n1	nt	?	nt	nt	i	nt
COc1ccc(C(NC(=O)C2CCN(Cc3ccc(Oc4ccccc4)cc3)CC2)c2ccccc2C)cn1 (stereo not given)	16µM*	i	nt	nt	i	?
CC1CCCCC1NC(=O)NC(=O)CCl (stereo not given)	-18%	i	6.5µM*	?	?	?
Cc1cc(NC(=O)Cn2c(=O)oc3cc(S(=O)(=O)N4CCCC4)ccc32)ccc1Br	nt	i	nt	nt	i	nt
CC(C)CCn1c(NCCc2ccccc2)nc2c1c(=O)n(C)c(=O)n2C	-30%	13µM*	-3%	20%	?	?
O=C(CCN1C(=O)/C(=C/c2ccc(F)cc2)SC1=S)NC1C=CS(=O)(=O)C1 (stereo not given)	3%	?	27%	?	i	-3%
O=C(NCc1cccs1)c1ccc(Cl)c(S(=O)(=O)N2CCOCC2)c1	7%	i	nt	nt	i	5%
COc1cc(C2NC(=O)NC(C)=C2C(=O)OCc2ccc(C)cc2)cc(OC)c1O (stereo not given)	-1%	i	16%	7.3µM*	i	-15%
Cc1c(-c2ccc(Cl)cc2)oc(=O)c2c(N)n(-c3ccccc3)nc12	0%	21µM*	0%	?	?	-17%
CCn1cc(C2=NOC(C(=O)Nc3ccccc3C(=O)OC)C2)c(C)n1 (stereo not given)	2%	10µM*	-11%	-6%	i	-7%
COCCNc1nc2c(c(=O)n(C)c(=O)n2C)n1Cc1cccc(C)c1	-9%	i	1%	7%	?	-19%
SMILES	HT1080-NT tox	KB-V1 cytotox	SW480 rereplic	MCF10A rereplic	KB-3-1 cytotox	HT1080 IDH1KD tx
Cc1ccc(Cn2c(SCc3ccc(C(=O)NC4CCCC4)cc3)nc3ccncc32)cc1	nt	i	nt	nt	23µM*	nt
COC(=O)c1cc(=O)n(Cc2ccc(F)cc2)c(=Nc2ccccc2)s1	-24%	?	-8%	?	i	-17%
CCN(CC)S(=O)(=O)c1cccc(C(=O)NCCc2ccccc2)c1	-13%	9.2µM*	-3%	4%	i	-16%
Cc1c(/C=N\NC(=O)C2COc3ccccc3O2)c2ccccc2n1C (stereo not given)	0.65µM*	?	nt	?	?	0.65µM*
N#Cc1c(NC(=O)c2ccccc2Cl)n(Cc2ccccc2)c2nc3ccccc3nc12	?	?	11µM*	?	?	?
Cc1nn(-c2ccccc2)c2c1N(CC(=O)N1CCN(c3cccc(Cl)c3)CC1)C(=O)CS2	nt	i	nt	nt	i	nt
COc1ccc([C@H]2C[C@@H](n3cc(C4CC4)nn3)[C@H](O)CN2CC2CCCCC2)cc1	?	?	nt	nt	16µM*	?
Cc1ccc2c(c1)N(CC(=O)N(Cc1ccc3c(c1)OCO3)CC1CCCO1)C(=O)C(C)O2 (stereo not given)	-2%	8.2µM*	0%	1%	i	-8%
C(=N\Nc1nc2ccccc2[nH]1)/c1ccccc1	-1%	?	-1%	3%	i	6%
Cc1ccc2nc(NCCO)nc(-c3ccccc3)c2c1	-3%	12µM*	?	?	i	-14%
COc1cccc(/C=N/NC(=O)c2oc3nc(-c4ccccc4)cc(-c4ccco4)c3c2N)c1	9%	i	?	?	i	3%
O=C(/C=C/c1ccc(Cl)cc1Cl)c1nc2ccccc2[nH]1	?	i	?	0%	i	?
Cc1ccc(Cn2ncc3c(N4CCN(c5ccc(C)cc5)CC4)ncnc32)cc1	6%	?	2%	24%	i	-15%
CN=C1S/C(=C\c2cc(C)n(-c3ccccc3F)c2C)C(=O)N1C	3%	i	4%	21µM*	i	0%
CCCCCCCCN1C(=O)[C@H](CC(=O)NCC2CCCCC2)C[C@@]2(C(=O)OC)CCCCC=C12	-4%	i	nt	nt	?	-22%
O=C(CN1C(=O)C2CC=CCC2C1=O)OCC(=O)c1ccc(Cl)c([N+](=O)[O-])c1 (stereo not given)	1%	?	?	23µM*	i	2%
